The text below walks through data of PubChem BioAssay AID504652 (National Center for Advancing Translational Sciences (NCATS), 2011).

Molecules are shown by their SMILES. Out of some 360,000 compounds screened, about 11,000 (3.1%) were called active. Cut-off read from the data, not from the text of the source: active = activity change below about -30%; inactive = the rest. The full list was thinned out, with actives kept by preference.
% is set by controls: 0 for no effect and ±100 for the full control effect.

D(1A) dopamine receptor (Homo sapiens), sequence (P21728 whole entry, looked up): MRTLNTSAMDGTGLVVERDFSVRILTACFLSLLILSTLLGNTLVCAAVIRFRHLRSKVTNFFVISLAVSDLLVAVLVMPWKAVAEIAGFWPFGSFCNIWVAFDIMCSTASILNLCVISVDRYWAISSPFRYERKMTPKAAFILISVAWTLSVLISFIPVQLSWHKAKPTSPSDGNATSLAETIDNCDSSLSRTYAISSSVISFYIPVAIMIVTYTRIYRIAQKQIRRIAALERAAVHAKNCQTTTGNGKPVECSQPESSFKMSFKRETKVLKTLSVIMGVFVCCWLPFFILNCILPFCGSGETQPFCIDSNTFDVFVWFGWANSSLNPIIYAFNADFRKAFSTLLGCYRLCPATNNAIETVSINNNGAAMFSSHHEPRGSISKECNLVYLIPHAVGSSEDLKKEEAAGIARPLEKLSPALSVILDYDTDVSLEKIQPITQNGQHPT

This test has as its target D(1A) dopamine receptor (Homo sapiens) (UniProt P21728). The test can be described thus: Antagonist of Human D 1 Dopamine Receptor: qHTS. As to conditions: HEK293 TREx D1 cells, calcium flux, dopamine EC80; at 10 µM; stronger effect = lower value. The procedure, abridged:
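Tetracycline-induced HEK293 Trex D1 cells, force-coupled to calcium, dye-loaded; compounds added and read 180 s, then EC80 dopamine added and calcium flux tracked kinetically another 180 s.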
On the technique in general: Quantitative high-throughput screening tests each substance at several concentrations.
In the case of `Cc1c(NC(=O)C(C)(C)C)cccc1-c1nc2ccccc2s1`, the activity change, negative = inhibition was 0.443% (inactive).
For `CCOc1ccccc1CNC(=O)c1ccc2c(c1)nc1n2CCC(C)C1` (stereo not given) the value was -12.2% (inactive).
To `COc1ccc(-c2csc(-c3c(N)c(C(=O)c4ccc(OC)c(OC)c4)n4ccccc34)n2)cc1` belongs -1.18% (inactive).
As to `COc1ccccc1N1CCN(C2C(=O)c3ccccc3N2C(C)=O)CC1` (stereo not given), the activity change, negative = inhibition was -1.14% (inactive).
For the molecule `COc1ccc(-c2nc3ccc(C(=O)NCc4ccc(C)cc4)cc3nc2-c2ccc(OC)cc2)cc1`, the activity change, negative = inhibition is -1.2% (inactive).
For `O=C(COC(=O)C1CCCCC1)Nc1ccc([N+](=O)[O-])cc1` the value was -34.5% (active).
For `COc1ccccc1NC(=O)Nc1nnc(Cc2ccc(F)cc2)s1` the value was -35.5% (active); for `CCN(CC)CCNC(=O)c1cc2c(=O)oc3ccc(C)cc3c2s1`, 4.45% (inactive); for `CCOc1cc(NC(=S)NCc2ccco2)c(OCC)cc1NC(=O)c1ccco1`, -1.48% (inactive).
On to `CCOc1ccc(C(=O)Nc2ccc3nc4c(c(Nc5ccccc5OC)c3c2)CCCC4)cc1`, for which the activity change, negative = inhibition was -7.4% (inactive).
For `Cc1ccc(C(=O)N2CCN(S(=O)(=O)N3CCOCC3)CC2)cc1`, the activity change, negative = inhibition was -3.63% (inactive).
To `COc1ccc(C2C(=O)N(C3CCCCCC3)CC(=O)N2CCc2ccc(Cl)cc2)cc1OC` (stereo not given) belongs 6.57% (inactive); to `COc1cccc(C(=O)N(Cc2cccc(Cl)c2)Cc2ccco2)c1`, -12.2% (inactive).
For `Oc1ccc(Cl)cc1C1C=C(c2ccc3c(c2)OCO3)NC(c2ccc(F)c(Br)c2)N1` (stereo not given) the value was -22.1% (inactive).
To `O=C(OCC(=O)N1CCc2ccccc21)c1ccc([N+](=O)[O-])cc1` belongs -13% (inactive).
In the case of `COc1ccc(OCCNC(=O)c2cc(C3CC3)nc3c2cnn3C(C)C)cc1`, the activity change, negative = inhibition is -8.1% (inactive).
Take `COc1ccc(CCNc2ncnc3c2cnn3-c2ccc(C)cc2)cc1`: the activity change, negative = inhibition is -63.8% (active).
For `COc1ccc(OCc2ccc(-c3nc(C#N)c(N4CCN(c5ccccc5)CC4)o3)o2)cc1` the value was -27.6% (inactive).
For `CCOc1ccc(OCC)c(NC(=O)c2c(C)nn(-c3ccccc3)c2-n2cccc2)c1` the value was 7.71% (inactive); for `O=C(Nc1ccc2nc(SCC(=O)N3CCCc4ccccc43)sc2c1)c1ccc(F)cc1`, -9.64% (inactive).
For `CC(=O)NC1=NN(C(C)=O)C(C)(c2ccc(Cl)s2)S1` (stereo not given) the value was 2.68% (inactive); for `C#CCOCCOCCOCCNc1nc(N2CCN(C(=O)[C@H](CCC(=O)O)n3cc(C(N)CO)nn3)CC2)nc(N2CCN(C(=O)[C@H](CCCCN)n3cc(C(N)CC(C)C)nn3)CC2)n1` (stereo not given in full), -32.3% (active); for `CCc1cccc(NC(=O)Cn2nc(CC)n3c(cc4cc(C)ccc43)c2=O)c1`, 4.91% (inactive).
As to `O=S(=O)(c1ccc(SCc2ccc(Br)cc2)nc1)N1CCOCC1`, the activity change, negative = inhibition was -43.1% (active).
To `COc1ccc(N2CCN(S(=O)(=O)c3ccc(-c4coc(C)n4)cc3)CC2)cc1` belongs 3.09% (inactive); to `COc1ccc(Br)cc1C1CC(=O)Nc2c1c(C)nn2-c1nc(C)cc(C)n1` (stereo not given), 5.29% (inactive); to `CN(Cc1ccccc1)C(=O)c1cccc(C(=O)N(C)Cc2ccccc2)c1`, -2.18% (inactive).
To `Cc1nc(CNS(=O)(=O)c2cc([N+](=O)[O-])ccc2C)cs1` belongs 8.15% (inactive); to `Cc1c(C(=O)NCc2ccccc2Br)oc2ccc3c(c12)C(=O)CC(C)(C)O3`, -29.9% (inactive).
For `CCCOc1ccc(/C(O)=C2/C(=O)C(=O)N(CCN(C)C)C2c2ccc(OC)c(OC)c2)cc1` (stereo not given) the value was -33.3% (active).
As to `CCOC(=O)c1cc2c(=O)n3ccccc3nc2n(CC2CCCO2)c1=NC(=O)c1ccccc1Br` (stereo not given), the activity change, negative = inhibition is 4.67% (inactive).
Take `COc1ccc(S(=O)(=O)N2CCC(C(=O)OCC(=O)c3ccccc3)CC2)cc1[N+](=O)[O-]`: the activity change, negative = inhibition is -3.94% (inactive).
To `Cc1cccc(NC(=O)N2CCN(C)c3ncccc32)c1C` belongs -0.945% (inactive); to `CC(=O)Nc1ccc(NC(=S)NC(=O)c2ccc([N+](=O)[O-])c(C)c2)cc1`, -2.38% (inactive); to `CCOc1ccccc1NC(=O)C1CCCN(S(=O)(=O)c2cn(C)cn2)C1` (stereo not given), -15.7% (inactive).
For `Cc1cc(C)cc(-n2c(SCC(=O)NCC3CCCO3)nc3c([nH]c4ccccc43)c2=O)c1` (stereo not given) the value was -4.35% (inactive); for `CCOC(=O)c1cc2c(=O)n3ccccc3nc2n(CC2CCCO2)c1=NC(=O)c1ccccc1F` (stereo not given), 7.85% (inactive); for `COc1ccc(NC(=O)CSc2nnc(C3CC3)n2C)cc1S(=O)(=O)N1CCCCC1`, 5.62% (inactive).
As to `CCOc1ccccc1N(C)C(=O)c1cc2c(s1)-c1ccccc1OC2`, the activity change, negative = inhibition is 7.49% (inactive).
To `CN(C)S(=O)(=O)N1CCC(Oc2cccc(C(=O)NCCCC3CCCC3)c2)CC1` belongs -36.8% (active); to `Cc1ccc(-c2nn(CCC(=O)Nc3ccc(OC(F)(F)F)cc3)c(=O)c3ccccc23)cc1`, -11% (inactive).
To `CC(Nc1nc(N2CCN(CCO)CC2)nc2ccccc12)c1ccccc1` (stereo not given) belongs 2.98% (inactive).
To `S=C(Nc1ccc(Br)cc1Cl)NC1CCN(Cc2ccccc2)CC1` belongs -18.2% (inactive); to `O=C(O)C1CCN(c2ccc([N+](=O)[O-])cc2[N+](=O)[O-])CC1`, -34.9% (active); to `Cc1nn(-c2ccccc2)c(C)c1NC(=O)CCl`, -2.92% (inactive).
Turning to `CCC(=O)c1ccc(OCC(=O)Nc2ccc(N3CCCCC3)cc2)cc1`, the activity change, negative = inhibition was 16.6% (inactive).
For `COc1cc(NC(=O)CCS(=O)(=O)c2ccc3c(c2)oc(=O)n3C)cc(OC)c1`, the activity change, negative = inhibition is -5.28% (inactive).
To `N#Cc1c(NC(=O)C2CCCO2)sc2c1CCCCC2` (stereo not given) belongs -19.1% (inactive); to `Cc1ccc(S(=O)(=O)N(CC(=O)NCc2ccco2)c2ccccc2C)cc1`, -44.4% (active).
Regarding `COc1ccc(-c2cn3c(C)c(C(=O)Nc4cc(C)cc(C)c4)sc3n2)cc1`, the activity change, negative = inhibition is 9.7% (inactive).
For `O=C(NCCCNc1ccc([N+](=O)[O-])cc1Cl)c1ccccc1F` the value was -30.1% (active); for `CCOC(=O)c1cccc(NC(=O)c2cc(S(=O)(=O)N3CCCC(C)C3)cn2C)c1` (stereo not given), -6.74% (inactive); for `O=C(O)C1CCCN1S(=O)(=O)c1ccc(Br)cc1` (stereo not given), -19.4% (inactive).
With `COc1cccc(N2CCN(S(=O)(=O)c3ccc4c(c3)CCCN4C(C)=O)CC2)c1`, the activity change, negative = inhibition is -35.4% (active).
For `Cc1c(CN2CC[C@@H](N3CCN(c4ccccn4)CC3)[C@H](O)C2)[nH]c2ccc(F)cc12` the value was -30.2% (active).
For `Cc1ccc(N(CC(=O)NCC(C)c2ccccc2)S(=O)(=O)N(C)C)cc1` (stereo not given) the value was -3.48% (inactive); for `O=C(NCc1nnc(C(=O)Nc2ccc(C(F)(F)F)cc2Cl)o1)c1ccccc1`, -10% (inactive); for `Cc1ccc(Nc2c(-c3ccc(Cl)cc3)nc3sccn23)c(C)c1`, -21.4% (inactive).
For `CN(CC(=O)Nc1ccc(Cl)cc1)C(=O)c1ccc(COc2ccccc2)cc1` the value was 3.34% (inactive); for `COc1ccc(CNC(=O)C2CCN(S(C)(=O)=O)CC2)cc1`, -17.7% (inactive).
In the case of `Cc1ccc(NS(=O)(=O)c2ccc3c(c2)n(C)c(=O)c(=O)n3C)c(C)c1`, the activity change, negative = inhibition is 3.25% (inactive).
For `CCOc1cc2[nH]c(=O)n(Cc3ccc(C(=O)NCCN(CC)CC)cc3)c(=O)c2cc1OCC` the value was 5.18% (inactive); for `O=c1cc2nc(-c3ccccc3)nc(SCCOc3ccc(Cl)cc3)n2[nH]1`, -2.6% (inactive); for `CN1CCN(C(CNC(=O)c2ccccc2F)c2ccc3c(c2)OCO3)CC1` (stereo not given), 8.69% (inactive).
In the case of `CCN1CCCC1CNC(=O)c1cc2c(=O)n(C)c3ccccc3c2n1C` (stereo not given), the activity change, negative = inhibition was -10.7% (inactive).
To `CCOc1ccc(-c2noc(CCC(=O)NC3CCCC3)n2)cc1OC` belongs 5.22% (inactive); to `CCC(=O)N1CCc2cc(Br)cc(S(=O)(=O)NCc3ccc(Cl)cc3)c21`, 4.98% (inactive); to `CN(C)CCCNC(=S)N1CCN(c2nc(-c3ccccc3)cs2)CC1`, -48% (active).
To `CN(Cc1ccccc1)C(=O)COc1ccccc1` belongs 2.23% (inactive); to `COc1ccc([C@H]2CC(=O)C=C(/C=C/c3ccccc3)C2)cc1`, 3.37% (inactive).
For `O=C(Nc1ccc(S(=O)(=O)NCC2CCCO2)cc1)c1ccc(F)cc1` (stereo not given) the value was -29.6% (inactive); for `O=[N+]([O-])c1ccccc1NCc1ccc(Cl)cc1`, -2.99% (inactive).
Consider `O=CN1CCN(C(=O)c2ccc(Br)o2)CC1`, for which the activity change, negative = inhibition was -36.1% (active).
For the molecule `CC1CCN(C(=O)Cn2c(=O)n(-c3ccc(Cl)cc3)c(=O)c3c4c(sc32)CCC4)CC1`, the activity change, negative = inhibition was -0.901% (inactive).
To `COc1ccc(OCC(=O)OCC(=O)Nc2ccc(S(=O)(=O)N3CCCCC3)cc2)cc1` belongs -15.5% (inactive); to `Cc1ccc(-c2noc(CSc3nnc(-c4ccc(Cl)cc4)n3C)n2)cc1`, 0.344% (inactive).
For `COc1ccc(CNC(=O)CCc2c(C)nn(-c3ccc(N4CCCC4)nn3)c2C)cc1` the value was 8.22% (inactive); for `COc1cccc(/C=C2\Sc3ccc(C(=O)NCC4CCCO4)cc3N(C)C2=O)c1` (stereo not given), -38% (active); for `COc1cc(-c2noc(-c3ccc(N4CCCC4)c([N+](=O)[O-])c3)n2)cc(OC)c1OC`, -3.41% (inactive).
As to `Cc1nc(-c2ccc(F)cc2)c(CC(=O)Nc2cccc(S(=O)(=O)N3CCOCC3)c2)s1`, the activity change, negative = inhibition was 4.46% (inactive).
Consider `Cc1ccc2nc(CNC(=O)c3ccccc3)[nH]c2c1`, for which the activity change, negative = inhibition is 2.33% (inactive).
To `CC(Sc1nn(-c2ccc(Cl)cc2)c(=S)s1)C(=O)NCC1CCCO1` (stereo not given) belongs -0.972% (inactive).
To `Cc1ccc2c(=O)c(C(=O)c3ccc(F)cc3)cn(CC(=O)NC3CCCCC3)c2n1` belongs -3.19% (inactive); to `O=C(CN1CCN(Cc2ccc(Cl)cc2)C1=O)NCc1ccc(F)cc1`, 6.15% (inactive).
To `CCN(CC)S(=O)(=O)c1ccc2c(c1)nc(CN(C)C(=O)Nc1ccc(Cl)cc1)n2C` belongs -30.4% (active).
`O=C(c1ccc2c(c1)N(Cc1ccccc1)C(=O)c1ccccc1S2(=O)=O)N1CCC(Cc2ccccc2)CC1`: the activity change, negative = inhibition was -25.2% (inactive).
For `Cc1ccc(CNS(=O)(=O)c2ccc(C(=O)N(C)C)s2)cc1` the value was 5.34% (inactive); for `O=C1Nc2cc(Cl)c(Cl)cc2N(O)N1c1cc(Cl)cc(Cl)c1`, -76.7% (active).
For `O=c1c(=O)n(Cc2c(F)cccc2Cl)ccn1Cc1ccccc1` the value was -3.28% (inactive); for `Cc1ccc(C(C)NC(=O)Cn2nc(C)c([N+](=O)[O-])c2C)cc1` (stereo not given), -12% (inactive).
